Sampled rows, rich in hits. Any-hit rate of the full collection: about 10%.
NPR1 antag: Natriuretic polypeptide receptor (hNpr1) antagonism - Primary qHTS; Atrial natriuretic peptide receptor 1 (Homo sapiens), P16066; HEK293 hNpr1 GloSensor cGMP, ANP-stimulated luminescence; Potency, µM (series often up to 46.3 µM), for inactives: top-dose activity change, negative = inhibition, most hits filed as inhibitors; 76,000 compounds, 1.6% hits; AID 1347048, 2019; calls by dose curve; note: % is set by controls: 0 for no effect and ±100 for the full control effect; nearly all actives have a fitted effect of over 60% in size
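HEK293 cells stably expressing human Npr1 and cGMP GloSensor pGS-40F, loaded 2 h with 2% GloSensor reagent, given compound 30 min at room temperature. Luminescence read before and 20 min after 0.1 nM hNppA.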
HEK cytotox: Cytotoxic Profiling in HEK 293 Cell Line of Diverse Libraries Using Quantitative High-Throughput Screening; HEK 293 viability, ATP luminescence (CellTiter-Glo), 48-72 h; Potency, µM (doses to about 115 µM), for the others: at the top dose activity change, negative = cytotoxicity, hits mostly inhibitors; 94,000 compounds, 6.6% hits; AID 1345083, 2018; note: % is set by controls: 0 for no effect and ±100 for the full control effect; nearly all actives have a fitted effect of over 60% in size
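HEK 293 seeded at 250 cells/well receive compound via pintool. After 48 or 72 hr at 37 degree Celsius, 5% CO2 and 95% humidity, CellTiter-Glo is dispensed and luminescence read following 10 min at room temperature.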
3T3 cytotox: Cytotoxic Profiling in NIH 3T3 Cell Line of Diverse Libraries Using Quantitative High-Throughput Screening; NIH 3T3 viability, CellTiter-Glo ATP luminescence, 48-72 h; Potency, µM (series often up to 96.7 µM), inactives show top-dose activity change, negative = cytotoxicity, hits mostly inhibitors; 94,000 compounds, 4.3% hits; AID 1345082, 2018; note: % is set by controls: 0 for no effect and ±100 for the full control effect; nearly all actives have a fitted effect of over 55% in size
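First NIH 3T3 cells are plated at 400 cells/well; next compound is pinned in; then plates incubate 48 or 72 hr at 37 °C; finally CellTiter-Glo is added and luminescence read after 10 min.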
GPT2 inhibitor: Primary qHTS assay for inhibitors of Glutamate pyruvate transaminase 2 (GPT2); AID 1671188, 2021; 100,000 compounds, 0.25% hits; Alanine aminotransferase 2 (Homo sapiens), Q8TD30; Potency, µM (top dose mostly 57.7 µM), without a hit: top-dose activity change, negative = inhibition, hits mostly inhibitors; Recombinant GPT2, coupled pyruvate oxidase/HRP Amplex Red fluorescence; note: % is set by controls: 0 for no effect and ±100 for the full control effect; nearly all actives have a fitted effect of over 60% in size
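Inhibition is scored from Amplex Red fluorescence generated when pyruvate oxidase and HRP act on pyruvate released by GPT2. Reactions contain 10ng/uL enzyme, 250uM a-KG and 2mM L-alanine and run 30 min at room temperature.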
FLuc inh-1: Firefly luciferase inhibition profiling of diverse chemical library using quantitative high-throughput screening | Luciferin 4-monooxygenase (Photinus pyralis), P08659 | purified P. pyralis luciferase, luminescence, biochemical | Potency, µM (titrated, usually from 115 µM), actives largely listed as inhibitors | 76,000 compounds, 2.5% hits | AID 1347043, 2019; note: % is set by controls: 0 for no effect and ±100 for the full control effect; nearly all actives have a fitted effect of over 65% in size
Target sequence (P08659 whole entry, looked up): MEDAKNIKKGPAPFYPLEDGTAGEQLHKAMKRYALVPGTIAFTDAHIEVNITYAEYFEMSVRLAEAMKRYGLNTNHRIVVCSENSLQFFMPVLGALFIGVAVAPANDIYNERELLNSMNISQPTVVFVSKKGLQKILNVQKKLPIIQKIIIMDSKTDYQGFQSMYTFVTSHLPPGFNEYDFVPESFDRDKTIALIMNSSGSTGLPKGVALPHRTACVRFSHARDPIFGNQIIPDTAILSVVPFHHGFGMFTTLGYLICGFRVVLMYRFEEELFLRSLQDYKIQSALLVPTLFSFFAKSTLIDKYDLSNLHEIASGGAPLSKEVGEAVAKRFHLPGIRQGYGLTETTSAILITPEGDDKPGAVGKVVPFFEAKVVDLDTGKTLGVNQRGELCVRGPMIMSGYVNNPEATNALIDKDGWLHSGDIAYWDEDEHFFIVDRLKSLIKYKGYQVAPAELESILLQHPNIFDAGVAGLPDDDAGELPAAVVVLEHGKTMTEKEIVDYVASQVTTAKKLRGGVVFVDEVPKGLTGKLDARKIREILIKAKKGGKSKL
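Luminescence read by CCD imager after adding enzyme (10nM final) to wells holding compound, titrated in qHTS. Substrates 10uM each D-luciferin and ATP; buffer 50mM Tris acetate pH 7.5, 10mM Mg acetate, Tween-20, BSA.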
FLuc SDR -ATP: Firefly luciferase (FLuc-C-HiBiT) SDR gain of signal screen - without ATP. Purified FLuc-C-HiBiT, Nano-Glo HiBiT luminescence, no ATP. Potency, µM (doses to about 32.7 µM), inactives show at the top dose activation (signal gain), hits mostly activators. shares compounds with FLuc inh-1. 1,300 compounds, 7.8% hits; note: nearly all actives have a fitted effect of over 55% in size
FLuc SDR ATP: Firefly luciferase (FLuc-C-HiBiT) SDR gain of signal screen - plus ATP; purified FLuc-C-HiBiT + ATP, HiBiT complementation luminescence; Potency, µM (doses to about 32.7 µM), for inactives: top-dose activation (gain of signal), actives largely listed as activators; AID 1963319, 2024; 1,300 compounds, 8.7% hits; shares compounds with FLuc inh-1;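 note: signal reports ligand binding via conformational change of the enzyme rather than luciferase catalysis; % of control where 0% means no effect; nearly all actives have a fitted effect of over 55% in size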
FLuc inh-2: Firefly luciferase (FLuc-C-HiBiT) enzymatic inhibition screen - Functional assay. purified FLuc-C-HiBiT enzyme, luciferin luminescence. 1,300 compounds, 42% hits. shares compounds with FLuc inh-1. Potency, µM (titrated, usually from 32.7 µM), for inactives: at the top dose activity change, negative = inhibition, hits mostly inhibitors; note: % is set by controls: 0 for no effect and ±100 for the full control effect; nearly all actives have a fitted effect of over 70% in size
NPR1 antag cnf: Natriuretic polypeptide receptor (hNpr1) antagonism - Confirmation | HEK293 hNpr1 cGMP GloSensor luminescence, ANP-stimulated | AID 1347044, 2019 | 1,400 compounds, 76% hits | Potency, µM (highest dose often 57.6 µM), for inactives: at the top dose activity change, negative = inhibition, usual class: inhibitors | shares compounds with NPR1 antag; calls by dose curve; note: nearly all actives have a fitted effect of over 70% in size
NPR2 antag: Natriuretic polypeptide receptor (hNpr2) antagonism - Subtype selectivity assay; shares compounds with NPR1 antag; HEK293 hNpr2 GloSensor cGMP luminescence, CNP-stimulated; Potency, µM (titrated, usually from 57.6 µM), inactives show top-dose activity change, negative = inhibition, actives largely listed as inhibitors; 1,400 compounds, 67% hits; calls by dose curve; note: nearly all actives have a fitted effect of over 70% in size
FLuc counter: Natriuretic polypeptide receptor (hNpr1) antagonism - Confirmation firefly luciferase (FLuc) inhibition counterscreen | AID 1347047, 2019 | purified FLuc enzyme, luminescence, Km substrate | 1,400 compounds, 0.7% hits | Potency, µM (top dose mostly 57.6 µM), without a hit: top-dose activity change, negative = inhibition, hits mostly inhibitors | shares compounds with NPR1 antag; note: 0% is about no effect
GloSensor ctrl: Natriuretic polypeptide receptor (hNpr1) antagonism - Counterscreen GloSensor control cell line | 1,400 compounds, 69% hits | Potency, µM (series often up to 57.6 µM), for inactives: at the highest dose activity change, negative = inhibition, actives largely listed as inhibitors | shares compounds with NPR1 antag | HEK293 GloSensor cGMP, SNP-stimulated, luminescence | AID 1347051, 2019; calls by dose curve; note: % is set by controls: 0 for no effect and ±100 for the full control effect; nearly all actives have a fitted effect of over 70% in size
* marks the source's active call; other numbers are inactive results; i = inactive; u = inconclusive; x = no result shown; [ ] = dose if it differs, or a comment. Unless noted, calls come from the whole dose curve; as a rule, active = well fitted curve in the direction sought with a large enough effect; inconclusive = small, poorly fitted or top-dose-only effect, or another doubt; inactive = no such curve, though single readings can be large; an effect the other way counts as inactive or inconclusive. Potency is the fitted concentration of half-maximal effect.

SMILES	NPR1 antag	HEK cytotox	3T3 cytotox	GPT2 inhibitor	FLuc inh-1	NPR1 antag cnf	NPR2 antag	FLuc counter	GloSensor ctrl	others
CCOC(=O)[C@H]1CN(C(=O)Nc2cccc(C#N)c2)[C@]2(C)C(=O)N(C)c3ccccc3[C@H]12	x	u	u	-8%[27.3 µM]	x	x	x	x	x
Cc1ccc(-c2ccccc2CN2CCN(C(=O)Cc3ccc(F)cc3)CC2)cc1Cl	x	u	u	-13%	x	x	x	x	x
CC(C)(C)CC(=O)N1C[C@@H]2C[C@H](C1)c1ccc(NC(=O)Nc3cccc(F)c3)c(=O)n1C2	5%	u	u	u	14µM*	x	x	x	x	FLuc SDR -ATP=14%;FLuc SDR ATP=8%;FLuc inh-2=-15%
Cn1nc(C2CCNCC2)n(C2CCCC2)c1=O	5%	i	i	i	i	x	x	x	x
CCCNC(=O)OC[C@H]1C[C@@H]2CCN1C[C@@H]2c1cc(-c2ccc(F)cc2)nc(C)n1	-1%[70.6 µM]	u	u	i	i	x	x	x	x
c1nc(N2C[C@@H](c3ccc4c(c3)OCO4)[C@@H]3[C@H]2C2CCN3CC2)c2[nH]cnc2n1	0%	-6%	-10%	0%	i	x	x	x	x	FLuc SDR -ATP=13%;FLuc SDR ATP=10%;FLuc inh-2=3%
CCOP(=O)(OCC)C(C)NC(=O)N(CCCl)N=O (stereo not drawn)	x	x	x	i	x	x	x	x	x
CC(C)CN1CCNc2cc(-c3ccccc3)ncc2C1	-22%[70.6 µM]	u	u	0%[88.5 µM]	4µM*	x	x	x	x	FLuc SDR -ATP=18%[65.7 µM];FLuc SDR ATP=13%[65.7 µM];FLuc inh-2=u
OC[C@@H]1[C@H]2CN(C3CCCCCC3)CCN2C[C@H]1c1ccccc1	x	-17%	u	x	x	x	x	x	x
O=C(Nc1ccc2n(c1=O)C[C@H]1C[C@@H]2CN(c2ncccn2)C1)c1ccccc1	2%[70.6 µM]	-1%[172 µM]	-27%[174 µM]	-22%[88.5 µM]	i	x	x	x	x
Cc1[nH]cnc1-c1nccn1CCc1c[nH]c(=O)[nH]c1=O	3%	0%	-10%	-5%	i	x	x	x	x
COc1cc2c(cc1OCC1CC1)NC(=O)C21CCN(C(C)=O)CC1	3%[70.6 µM]	-1%[172 µM]	u	2%[88.5 µM]	i	x	x	x	x
COc1ccc(-c2cc([C@H]3CN4CC[C@H]3C[C@@H]4COC(=O)NC3CCCCC3)nc(C)n2)cc1	5%	-20%	-21%	-7%	i	x	x	x	x
COCCn1c(C)cc(C(=O)N2[C@H]3CC[C@@H]2c2cnc(-c4ccc(F)cc4)nc2C3)c1C	11µM*	25µM*	u	-10%	i	12µM*	15µM*	1%	14µM*
Cc1cc(C(=O)N2[C@H]3CC[C@@H]2c2cnc(-c4ccc(F)cc4)nc2C3)n[nH]1	13µM*	u	u	1%	i	24µM*	24µM*	-2%	24µM*
Cn1nc(-c2cccs2)cc1[C@H]1CN2CC[C@H]1C[C@@H]2CNS(=O)(=O)c1ccccc1	3%	-26%	u	1%	i	x	x	x	x
Cc1ccccc1Cn1cccc(C(=O)Nc2nc3ccccc3s2)c1=O	x	x	x	x	x	x	x	x	x	FLuc SDR -ATP=u;FLuc SDR ATP=u;FLuc inh-2=0.88µM*
COc1ccc(C2(C(=O)N3CCC4(CC3)c3nccn3-c3ccccc3CN4C)CC2)cc1	8.9µM*	u	-15%	i	i	17µM*	5.4µM*	2%	7%
CN1CCNc2cc(Nc3ccc(F)cc3)ncc2C1	-14%[70.6 µM]	u	u	-2%[88.5 µM]	3.2µM*	x	x	x	x	FLuc SDR -ATP=26%[65.7 µM];FLuc SDR ATP=20%[65.7 µM];FLuc inh-2=20µM*
COc1ccc(CNC(=O)N2[C@H]3CC[C@@H]2c2cnc(-c4ccccc4)nc2C3)cc1	13µM*	u	-43%	-17%	i	19µM*	19µM*	2%	14µM*
CN1Cc2ccccc2-n2ccnc2C12CCN(C(=O)c1cccc(F)c1)CC2	-3%	-17%	-10%	i	i	x	x	x	x
COc1cc2c(cc1-c1ccc(CO)cc1)NC(=O)C21CCN(C)CC1	x	x	x	x	x	x	x	x	x	FLuc SDR -ATP=15%[49.3 µM];FLuc SDR ATP=10%[49.3 µM];FLuc inh-2=u
COc1ccc(-n2cc(C3=CCN(CCN4CCOCC4)CC3)cn2)cc1	u	u	u	-9%	4.5µM*	x	x	x	x	FLuc SDR -ATP=u;FLuc SDR ATP=u;FLuc inh-2=9.9µM*
Cc1nc(-c2cccs2)cc([C@H]2CN3CC[C@H]2C[C@@H]3CNC(=O)c2ccccc2)n1	-16%[70.6 µM]	u	u	i	i	x	x	x	x
COc1ccc(CC(=O)N2CCC3(CC2)c2nccn2-c2ccccc2CN3C)cc1	u	-7%	u	-7%	i	u	u	1%	0%

Screening data deposited in PubChem by National Center for Advancing Translational Sciences (NCATS).
